An excerpt weighted towards active compounds, which were near 4.7% of everything screened.
TIM10 inh – growth inhibitors of TIM10 yeast strain. S. cerevisiae TIM10 strain growth, BacTiter-Glo luminescence, 24 h. inhibition, % at 10 µM. hit rate 1.4% among 330,000. AID 463195;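 active = inhibition of 40% or more at the single tested concentration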;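 note: wild-type TIM10 isogenic control strain grown at permissive 25 °C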
PfHsp90 yeast 2 – growth inhibition of yeast expressing Plasmodium Hsp90; S. cerevisiae expressing PfHsp90, BacTiter-Glo ATP, 48 h; yeast lacking PDR1 and PDR3 efflux regulators; hit rate 0.32% among 310,000; AID 504621; inhibition, % at 9.4 µM;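 active = every replicate shows inhibition above about 80%, whatever the replicate mean, limit read from the data; inconclusive = mean inhibition reaches the set limit but some replicate falls short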;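 note: 0% = DMSO neutral controls and 100% = 20 µM radicicol positive controls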
tim10-1 inh – growth inhibitors of tim10-1 mutant yeast. S. cerevisiae tim10-1 ts strain growth, BacTiter-Glo, 24 h. inhibition, % at 20 µM. hit rate 2.2% among 330,000. AID 463190;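 active = inhibition of at least 40%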;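 note: mutant grown at 25 °C; 0% = DMSO wells with yeast and 100% = wells holding no yeast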
ATG4B inh – inhibitors of human ATG4B cysteine protease. hit rate 0.51% among 340,000. AID 504462. ATG4B cleavage of LC3-PLA2, NBD-HPC fluorescence, 1 h. inhibition, % at 8.33 µM. Q9Y4P1; in the data active = inhibition above about 40%
Target sequence (Q9Y4P1 whole entry, looked up): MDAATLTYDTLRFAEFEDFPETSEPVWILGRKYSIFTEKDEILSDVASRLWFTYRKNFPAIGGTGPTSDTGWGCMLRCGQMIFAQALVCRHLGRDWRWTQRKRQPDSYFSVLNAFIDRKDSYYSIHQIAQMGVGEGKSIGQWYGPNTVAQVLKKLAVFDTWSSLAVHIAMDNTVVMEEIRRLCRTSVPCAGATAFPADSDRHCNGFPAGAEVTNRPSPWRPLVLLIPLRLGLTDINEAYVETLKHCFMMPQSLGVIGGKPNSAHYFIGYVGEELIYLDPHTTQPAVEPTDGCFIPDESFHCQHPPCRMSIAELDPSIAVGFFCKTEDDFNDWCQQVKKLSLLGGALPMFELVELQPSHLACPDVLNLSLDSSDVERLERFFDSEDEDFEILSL
SKKanGAS inh – SKKanGAS growth inhibition. S. pyogenes SKKanGAS, kanamycin growth, BacTiter-Glo, 6 h. inhibition, % at 7.5 µM. hit rate 1.3% among 300,000. AID 1662;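 active = mean replicate score, as percent of positive control median, at least 50; inconclusive = mean below 50 but one replicate at or above 50; inactive = mean and every replicate below 50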;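 note: strain carries kanamycin resistance gene driven by streptokinase promoter and grows in 40 µg/ml kanamycin; loss of luminescence reflects streptokinase promoter inhibition or plain growth inhibition; 0% = median of DMSO wells and 100% = positive control at its reference dose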
tim23-1 inh – growth inhibitors of tim23-1 mutant yeast | S. cerevisiae tim23-1 growth, BacTiter-Glo luminescence, 24 h | inhibition, % at 20 µM | hit rate 1.3% among 330,000;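 active = growth inhibition of the mutant yeast at or above 50%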;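 note: temperature-sensitive mutant grown at 25 °C; plate controls were DMSO-treated mutant yeast for no effect and medium wells lacking yeast for full effect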
Numbers without * were called inactive; i = inactive; u = inconclusive; x = no result given.

SMILES	TIM10 inh	PfHsp90 yeast 2	tim10-1 inh	ATG4B inh	SKKanGAS inh	tim23-1 inh
O=c1oc2ccccc2c(O)c1Cc1cc(Cl)c2cccnc2c1O	5	90*	19	30	84*	8
Cc1ccc(-n2c(C)cc(/C=N/NC(=O)CC3(C)OCCO3)c2C)cc1	8	-31	16	-6	5	13
CCOC(=O)c1ccc(COc2nc3ccccc3nc2-c2ccccc2NC(C)=O)o1	-12	30	6	5	2	6
O=C1C=CC(=O)N1CCCCCCCCCCN1C(=O)C=CC1=O	x	107*	x	-4	x	x
CCOc1cc(/C=C\c2nc(O)c([N+](=O)[O-])c(=O)[nH]2)ccc1OC(C)CC (stereo not given)	6	3	-1	-6	6	6
CCS(=O)(=O)n1nc(-c2ccccc2)nc1N	2	-21	4	-2	-3	7
COc1ccccc1C(=O)NNC(=O)C(=O)Nc1ccc(C)c(Cl)c1	-1	-30	-27	8	98*	-14
Oc1ccc(C2CNCc3sccc32)cc1O (stereo not given)	-5	24	-9	-1	x	-2
O=C(c1ccccc1)n1ccc(-c2cccs2)n1	-2	-15	-12	-5	4	8
CCCCOC(C)n1cc(F)c(=O)[nH]c1=O (stereo not given)	x	2	x	-3	2	x
COc1ccc(OCCCC(=O)OC(C)C(=O)Nc2ccc(NC(C)=O)cc2)cc1 (stereo not given)	0	18	-6	7	0	-9
CCc1nnc(NC(=O)C2CC(=O)N(C3CCCC3)C2)s1 (stereo not given)	5	-25	-11	-1	3	-1
NC(=O)Nc1ccc(Oc2ncc(C(F)(F)F)cc2Cl)cc1	12	3	30	3	4	21
S=C1N(c2ccccc2)C(c2ccccc2)N2CCCN12 (stereo not given)	16	12	15	-4	16	21
CC1CCc2c(sc(NS(=O)(=O)c3ccccc3)c2C(=O)OC(C)C)C1 (stereo not given)	20	10	32	5	95*	7
Cc1[nH]nc2c1C(c1ccc(OC(=O)c3ccco3)cc1)C(C#N)=C(N)O2 (stereo not given)	14	-1	7	54*	-2	19
NC(=S)N=Nc1ccc(NN=C(N)N)cc1	19	6	10	-1	106*	-15
Cc1oc(-c2ccccc2)nc1Cn1cccc1C1=NC(c2ccccc2)CO1 (stereo not given)	17	-7	30	-6	69*	19
Cc1cccc(OCC(=O)Nc2ccc(C(=O)Nc3ccccc3C(=O)O)cc2)c1C	8	-5	3	11	58*	7
CC1(C)C(=O)C2(CCCC2)C(=O)OC1c1ccco1 (stereo not given)	-1	25	1	4	1	11
CC(C)c1nnc(SCC(=O)NC2CCCCC2)n1C	0	-20	1	-5	-2	-3
Brc1ccccc1/C=N/N1CCCCC1	-3	10	10	6	3	11
COc1ccc(C(NC(=O)C(C)C)c2ccc3cccnc3c2O)cc1 (stereo not given)	-46	60	4	-3	55*	38
CCCCNc1c(-c2ccc(SC(C)CC)cc2)nc2cnccn12 (stereo not given)	-21	107*	-22	12	x	36
Brc1ccc2ncnc(NCc3ccco3)c2c1	14	-12	22	-7	13	5
SMILES	TIM10 inh	PfHsp90 yeast 2	tim10-1 inh	ATG4B inh	SKKanGAS inh	tim23-1 inh
CCOc1ccc(NC(=O)CN(C)C(=O)c2ccccc2Cc2ccccc2)cc1OCC	-11	0	-9	-3	x	10
COc1ccc(-c2nn(-c3ccccc3)cc2C(=O)NC(=S)NNC(=O)c2ccncc2)cc1	15	-19	5	-9	89*	-13
COc1ccccc1CC(=O)O/N=C(\N)c1cccc([N+](=O)[O-])c1	9	0	25	-11	0	23
CCOC(=O)N1CCN(C(=O)c2cc3n(n2)C(C(F)(F)F)CC(c2ccc4c(c2)OCO4)N3)CC1 (stereo not given)	3	-8	11	3	54*	17
O=C(NCc1ccc(F)cc1)C(=O)Nc1nc(C23CC4CC(CC(C4)C2)C3)cs1	24	25	9	21	109*	4
Cc1ccc(-c2cnc(-c3ccncc3)o2)cc1	24	x	9	0	2	-1
COc1cccc(Oc2c(C)oc3c(CN4CCOCC4)c(O)ccc3c2=O)c1	x	7	x	10	x	x
Cc1nn(Cc2ccccc2Cl)c(C)c1NC(=O)NC12CC3CC(CC(C3)C1)C2	39	24	25	-3	0	15
CC1CCCCN1Cc1nc2c(c(=O)n(C)c(=O)n2C)n1CCCc1ccccc1 (stereo not given)	20	1	31	4	-1	24
O=C(O)c1ccc(-c2nc(-c3ccccc3)c(-c3cccs3)[nH]2)cc1	20	0	9	13	13	20
CCCCCc1ccc(OCCC[n+]2ccccc2)c(CCCCC)c1	4	-24	13	8	40	-133
Cc1cccc(Cn2nc(-n3cccc3)c3c(C)cc(C)nc32)c1	5	-30	8	-4	55*	18
O=C(NCc1ccc(Cl)cc1)c1cccnc1	1	2	16	-1	-1	9
COc1ccccc1/C=C1\SC(=S)N(CCC(=O)NNC(=O)c2ccccc2O)C1=O	18	29	19	-1	52*	14
COc1cc(/C=C/c2ccc3cccc(O)c3n2)cc(OC)c1OC	17	-10	10	-4	96*	20
O=C(Nc1nc(=S)ss1)c1ccc(Cl)cc1Cl	x	x	x	18	52*	x
O=C(Nc1cccc(C(=O)Nc2cccc(Br)c2)c1)c1ccccc1	12	-20	5	-6	28	46
Cc1cc(C(=O)N/N=C\c2cc(C(C)(C)C)c(O)c(C(C)(C)C)c2)n[nH]1	5	-1	10	14	12	33
O=C(c1ccccc1)c1ccccc1N1C(=O)C=CC1=O	15	107*	11	-4	-3	10
Cc1cccc(-n2c(N)c(-c3nc4ccccc4n3C)c3nc4ccccc4nc32)c1	23	-28	20	-11	78*	38
O=C(Nc1ccc2c(c1)OCCO2)c1ccc(Br)cc1	-12	0	-19	-2	-7	1
CCOc1ccccc1-c1c2cc(O)c(=O)cc-2oc2cc(O)c(O)cc12	x	93*	x	i	x	x
COc1ccc2c(c1)c(CC(=O)NCc1cc([N+](=O)[O-])ccc1O)c(C)n2C(=O)c1ccc(Cl)cc1	7	0	1	12	51*	-9
O=C(COc1ccc(F)cc1)Nc1nc(-c2ccccn2)cs1	-6	-11	22	-12	69*	41
Fc1ccc(-c2cc(C(F)(F)F)nc(N3CCCCC3)n2)cc1	-11	x	7	-8	65*	-17

High-throughput results from PubChem.
